Measured values taken from PubChem BioAssay AID1159580 (chemical genetic matrix, 2015).
Hit rate of the full screen: of about 5,500 compounds, about 2,000 (36%) were called active. Not shown: some 18% with an inconclusive outcome. Rule as the data show it: active = normalized growth mostly below about 0.91 (no sharp cut-off); inconclusive = no clear call, values can overlap the other calls; inactive = mostly above about 0.92. The list shows a part of the results.

Test: chemical genetic growth profiling, strain panel (AID 1159580);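 also: tested at 20 µM; growth read once vehicle control cultures reached saturation at 30 °C; 1 = growth at the plate median or of vehicle wells; lower values mean less growth of the strain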
Conditions: growth OD
[1] = S. cerevisiae deletion strains, locus YAL013W, strain DEP1, stronger effect = lower value
[2] = S. cerevisiae deletion strains, locus YBR229C, strain ROT2, stronger effect = lower value
[3] = S. cerevisiae deletion strains, locus YCL061C, strain MRC1, stronger effect = lower value
[4] = S. cerevisiae deletion strains, locus YDL101C, strain DUN1, stronger effect = lower value
[5] = S. cerevisiae deletion strains, locus YDR150W, strain NUM1, stronger effect = lower value
[6] = S. cerevisiae deletion strains, locus YEL061C, strain CIN8, stronger effect = lower value
[7] = S. cerevisiae deletion strains, locus YGR078C, strain PAC10, stronger effect = lower value
[8] = S. cerevisiae deletion strains, locus YHR030C, strain SLT2, stronger effect = lower value
[9] = S. cerevisiae deletion strains, locus YHR087W, strain rtc3, stronger effect = lower value
[10] = S. cerevisiae deletion strains, locus YJR043C, strain POL32, stronger effect = lower value
[11] = S. cerevisiae deletion strains, locus YJR075W, strain HOC1, stronger effect = lower value
[12] = S. cerevisiae deletion strains, locus YLR058C, strain SHM2 (second series), stronger effect = lower value
[13] = S. cerevisiae deletion strains, locus YLR085C, strain ARP6, stronger effect = lower value
[14] = S. cerevisiae deletion strains, locus YLR262C, strain YPT6, stronger effect = lower value
[15] = S. cerevisiae deletion strains, locus YML094W, strain GIM5, stronger effect = lower value
[16] = S. cerevisiae deletion strains, locus YMR219W, strain ESC1, stronger effect = lower value
[17] = S. cerevisiae deletion strains, locus YMR263W, strain SAP30, stronger effect = lower value
[18] = S. cerevisiae deletion strains, locus YNL153C, strain GIM3, stronger effect = lower value
[19] = S. cerevisiae deletion strains, locus YNL298W, strain CLA4 (second series), stronger effect = lower value
[20] = S. cerevisiae deletion strains, locus YNL322C, strain KRE1, stronger effect = lower value
[21] = S. cerevisiae deletion strains, locus YNR030W, strain Alg12, stronger effect = lower value
[22] = S. cerevisiae deletion strains, locus YOL006C, strain TOP1, stronger effect = lower value
[23] = S. cerevisiae deletion strains, locus YPL055C, strain LGE1, stronger effect = lower value
[24] = S. cerevisiae deletion strains, locus YPL241C, strain CIN2, stronger effect = lower value
[25] = S. cerevisiae deletion strains, locus YPR135W, strain CTF4, stronger effect = lower value
[26] = S. cerevisiae strains, strain wild type, stronger effect = lower value
[27] = S. cerevisiae deletion strains, locus YKL190W, strain CNB1, stronger effect = lower value
[28] = S. cerevisiae deletion strains, locus YLR039C, strain RIC1, stronger effect = lower value

Measured: normalized growth

CCOC(=O)C(=CNNC(=O)c1ccccc1-n1cccc1)C(=O)OCC
inactive: [1] 0.993 | [2] 1.01 | [3] 1.01 | [4] 1.03 | [5] 1.01 | [6] 0.955 | [7] 1.01 | [8] 1.01 | [9] 0.974 | [10] 1.01 | [11] 1.01 | [12] 0.994 | [13] 0.996 | [14] 0.912 | [15] 0.997 | [16] 1.01 | [17] 1 | [18] 0.999 | [19] 1.01 | [20] 0.981 | [21] 1.02 | [22] 0.986 | [23] 0.975 | [24] 1.04 | [25] 1.04 | [26] 0.935

CCOC(=O)C(=CNc1ccccc1N1CCOCC1)C(=O)OCC
active: [13] 0.722 | [25] 0.52
inactive: [1] 0.96 | [2] 0.989 | [3] 0.978 | [4] 0.958 | [5] 0.939 | [6] 1 | [7] 0.963 | S. cerevisiae deletion strains, locus YGR229C, strain SMI1, stronger effect = lower value 0.978 | [8] 0.759 | [9] 0.999 | S. cerevisiae deletion strains, locus YJL187C, strain SWE1, stronger effect = lower value 0.979 | [10] 0.967 | [11] 0.991 | [27] 0.955 | [28] 0.9 | [12] 0.971 | [14] 0.915 | [15] 0.958 | [16] 0.981 | [17] 0.968 | [18] 0.986 | [19] 0.916 | [20] 0.975 | [21] 0.937 | [22] 0.825 | [23] 0.987 | [24] 0.938

CCOC(=O)C(=CNc1cccc(C#N)c1)C(=O)OCC
inactive: [1] 1.01 | [2] 0.987 | [3] 1 | [4] 1 | S. cerevisiae deletion strains, locus YDL134C, strain PPH21, stronger effect = lower value 0.994 | [5] 0.992 | [6] 0.957 | [7] 1.01 | [8] 0.942 | [9] 0.973 | [10] 1.02 | [11] 0.981 | [27] 0.98 | [28] 0.988 | [12] 0.995 | [13] 0.977 | [14] 0.962 | [15] 0.963 | [16] 0.997 | [17] 1.01 | S. cerevisiae deletion strains, locus YNL128W, strain TEP1, stronger effect = lower value 1.01 | [18] 1.01 | [19] 0.999 | [20] 0.997 | [21] 1.03 | [22] 0.91 | [23] 0.934 | [24] 1.01 | [25] 1.03 | [26] 0.994
